# Source: publication PMC7819943, “Rice protein-binding microarrays: a tool to detect cis-acting elements near promoter regions in rice”
# The full ranking holds about 68,000 sequences; the median of “fluorescence intensity (a.u.)” is about 9,100, and the highest 2% start at about 16,000. Shown is part of a subset that was picked to be rich in the highest values.
# Molecular target: OsWRKY34 (Oryza sativa, UniProt Q0JBA9 1-250)
# Test: protein-binding microarray (RPBM); PBS, 2% BSA, 51.3 ng/ul salmon testes DNA, 50 uM zinc acetate, 200 nM TF, 25 C, 1 h; high values mean tight binding
# Settings: protein: recombinant; tags: N-terminal polyhistidine and DsRed monomer fusion (pET32a); label: CyDye5-dUTP incorporated in the synthesized complementary strand; 3' TTTTT single-stranded linker to array surface; dsDNA, one strand shown
# Summary of the method: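 Binding signal is defined as the fluorescence intensity of each feature in arbitrary units, read on an Axon 4000B scanner. Transcription factors with N-terminal polyhistidine and DsRed fusions came from E. coli BL21-CodonPlus and were purified on Ni–NTA. They were incubated at 200 nM for 1 h at 25 °C on a custom Agilent array that had been made double-stranded with Cy5-dUTP, with 50 µM zinc acetate present, and the array was washed.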
# OsWRKY34, sequence (Q0JBA9 entry or part of it): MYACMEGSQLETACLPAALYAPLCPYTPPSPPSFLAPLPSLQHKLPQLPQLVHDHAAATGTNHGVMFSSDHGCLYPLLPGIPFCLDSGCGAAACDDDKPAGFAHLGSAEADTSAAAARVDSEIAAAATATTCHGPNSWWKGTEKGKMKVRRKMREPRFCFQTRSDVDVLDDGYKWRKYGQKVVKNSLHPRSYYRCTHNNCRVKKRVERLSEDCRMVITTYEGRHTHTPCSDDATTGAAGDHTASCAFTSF
row,Sequence,binding signal
1,CTGTATTTGACTGTTACTGCTTTTGGATTTTGTTTCATTTCGGAGTCACCTAGTGCAG,10800 fluorescence intensity (a.u.)
2,TAGCTTTGGAGGAGGAGGAGGAGGAGGGGCGCGAGCCATGCGGAGTCACCTAGTGCAG,10800 fluorescence intensity (a.u.)
3,CTGTGCGGGAGGTGGAGATGGAGATGGTGGGTGGATCGGACGGAGTCACCTAGTGCAG,8630 fluorescence intensity (a.u.)
4,TTTGACACCGTTGATTTTTTAATATGTGTTTGACCATTCGCGGAGTCACCTAGTGCAG,9260 fluorescence intensity (a.u.)
5,ATGTCTGTATCTGTTATTGTTTCTATTGTGTCTGATCCAACGGAGTCACCTAGTGCAG,8980 fluorescence intensity (a.u.)
6,GGTTGGGTGTTTTTGCTTCTCTTGTAGTCTTTGTGTAGAACGGAGTCACCTAGTGCAG,21500 fluorescence intensity (a.u.)
7,ATATTTATTAGTTGGCGTGTATGTAAAACTTGTGTGTTTCCGGAGTCACCTAGTGCAG,8400 fluorescence intensity (a.u.)
8,ATATCTACTCCCGGTTTCTGCTGGATTCCTTCCTTTTTCTCGGAGTCACCTAGTGCAG,17500 fluorescence intensity (a.u.)
9,GTTTGAGGGTTTTTTGTTGGTTTAGAATCATCTTTTTCTTCGGAGTCACCTAGTGCAG,9210 fluorescence intensity (a.u.)
10,TATGTTCGGTATCGTATTAAATCTACTCCTATTTGTACCTCGGAGTCACCTAGTGCAG,8570 fluorescence intensity (a.u.)
11,TTCTATTTTACCTCTCGTCTCTCTCCTCGCGGTCGCTTCTCGGAGTCACCTAGTGCAG,12800 fluorescence intensity (a.u.)
12,GTAATTTAATGTTCATTATGGTGTTTCTTAATTGTTTTTTCGGAGTCACCTAGTGCAG,9320 fluorescence intensity (a.u.)
13,TACCTCATTCCCTAAATGTTTGACGCCGTTGACTTTTTTACGGAGTCACCTAGTGCAG,17500 fluorescence intensity (a.u.)
14,GGCCTCCTTCATCACGCCCTGGATCTCACTGACTAAAAACCGGAGTCACCTAGTGCAG,8030 fluorescence intensity (a.u.)
15,TCTTTGCAGGTCACTTCCGGGTGCTTCACATTCCGGTTAACGGAGTCACCTAGTGCAG,8890 fluorescence intensity (a.u.)
16,ATCCTCTCCCGCACCAGCTATAAACCGCCACACGCCCTCGCGGAGTCACCTAGTGCAG,8650 fluorescence intensity (a.u.)
17,ATTATGCATTTATTTTATTTGAAACTTTAATGCTTTTTTTCGGAGTCACCTAGTGCAG,8110 fluorescence intensity (a.u.)
18,TATCACGATATTCTACCTCGCTCTCATGGGCTAGATCACCCGGAGTCACCTAGTGCAG,9500 fluorescence intensity (a.u.)
19,GGCGGATTTCGGTTTCTTCGTGTGTTTGTTGGTTGCGTTGCGGAGTCACCTAGTGCAG,12700 fluorescence intensity (a.u.)
20,CTCATAATAGATTTACTTTTAATGCCGTTGTTTTGTTTTACGGAGTCACCTAGTGCAG,9090 fluorescence intensity (a.u.)
21,CCGTTTCAAAATGTTTGACACCGTTGACTTTTTAGTACGTCGGAGTCACCTAGTGCAG,21100 fluorescence intensity (a.u.)

row,Sequence,binding signal
1,TACTCCCTCCGTATTTTAATGTATGACGCCGTTGACTTTTCGGAGTCACCTAGTGCAG,13900 fluorescence intensity (a.u.)
2,TTGCCGTACAATCTTGATTTGGAGATCTTCCTGGCCAACACGGAGTCACCTAGTGCAG,9120 fluorescence intensity (a.u.)
3,GGGCTGGTTTGGCTTGGCTGTTACAAAGACAAAGAATGACCGGAGTCACCTAGTGCAG,16800 fluorescence intensity (a.u.)
4,TCGTTAACTTTTTAATAAACGTTTGACCTTTCGTCTTATTCGGAGTCACCTAGTGCAG,10200 fluorescence intensity (a.u.)
5,TTTGACGTTTTTTCTCGCTGCTATTATCTCCAGGGTGGGGCGGAGTCACCTAGTGCAG,17200 fluorescence intensity (a.u.)
6,AAAAATATTTGACAGCGTTGACTTTTTAGTGCGTATTTGACGGAGTCACCTAGTGCAG,42800 fluorescence intensity (a.u.)
7,CTCTCTCTCTCTCTCTCTCTCTCTCTCTTCGCCGCGCGGCCGGAGTCACCTAGTGCAG,18300 fluorescence intensity (a.u.)
8,TGGTGTTGTCGGTGTGTGGGTGGTGATATACTTTTTTTTTCGGAGTCACCTAGTGCAG,11600 fluorescence intensity (a.u.)
9,TACTCCCTCCGTTTTTTAATAGATGACGCCGTTGACTTTTCGGAGTCACCTAGTGCAG,16100 fluorescence intensity (a.u.)
10,CTTTTTTTTGGTTTGCCGTGTGGTGGGTTTCGGGTCCGCGCGGAGTCACCTAGTGCAG,14500 fluorescence intensity (a.u.)
11,CTTTGCATCTCTTCTTTTCTTTCTTTTTTTTTTCTTTTCTCGGAGTCACCTAGTGCAG,12100 fluorescence intensity (a.u.)
12,TTGGGGTTGGACCGGTTTTCATCTGTTCTTGTCCTGAGAGCGGAGTCACCTAGTGCAG,10800 fluorescence intensity (a.u.)
13,GGGCGCGATGGGTTGGGGTGTGTTTCCGTGGATTGATGACCGGAGTCACCTAGTGCAG,21100 fluorescence intensity (a.u.)
14,GGCGATCCGGCTTAACTACTTTGTTTGTTTCTCTGTGCAACGGAGTCACCTAGTGCAG,8480 fluorescence intensity (a.u.)
15,CTCGTTGTCGTGCTGCTTGTAATTCATCTAGTTTGTCTACCGGAGTCACCTAGTGCAG,10000 fluorescence intensity (a.u.)
16,ACTGCTGCTGCATCGGCGCCTTCACCAAGATGTCAACGGACGGAGTCACCTAGTGCAG,8350 fluorescence intensity (a.u.)
17,AGCCAGTTTTCTCCACCCTCGTTTTCCGCGCACATGTTTTCGGAGTCACCTAGTGCAG,17600 fluorescence intensity (a.u.)
18,ATCTTAACCGCAACAGCTTTGCATCTTTTTAGTACCTATTCGGAGTCACCTAGTGCAG,8170 fluorescence intensity (a.u.)
19,CCCTCCGCTGAGGTTGCGGTTGATGATCTTTCATCAGTGACGGAGTCACCTAGTGCAG,8590 fluorescence intensity (a.u.)
20,GTCTCCGCGCGCGCTCTCTCTTTCGTTCACTCTCGCTTTCCGGAGTCACCTAGTGCAG,14500 fluorescence intensity (a.u.)
21,ATTGAAACATGATCCGAGTCATAGCCTGACTGGAATTCTTCGGAGTCACCTAGTGCAG,9120 fluorescence intensity (a.u.)
